According to PubChem BioAssay AID493240 (Broad Institute, 2011):
Hit rate of the full screen: of about 1,300 compounds, about 270 (21%) were called active. No rule for the calls is given here. These entries were drawn from the full list. Potency and affinity values are given separately.

Assay: cytotoxicity in parental SK-MEL-5 melanoma cells – cell-based, CellTiter-Glo, cherry-picked, set 3, orthogonal assay for MITF inhibitor project, dose response (AID 493240)
Conditions: SK-MEL-5 viability, ATP luminescence (CellTiter-Glo), 24 h; series mostly up to 35 µM; activity change, negative = viability loss: at the top concentration

Structure (SMILES)	activity change, negative = viability loss
Cc1cccc(NC(=O)Cc2ccc(Br)cc2)n1	-13% (inactive)
Cc1ccc(Nc2nnc(-c3ccccc3N)o2)cc1C	15.7% (inactive)
COc1ccc(NC(=O)C2COc3ccccc3O2)cc1 (configuration not stated)	-4.53% (inactive)
Cn1nnnc1Sc1ncnc2scc(-c3cccs3)c12	-16.8% (inactive)
Cc1csc(NC(=O)Cc2c(F)cccc2Cl)n1	2.62% (inactive)
CC1(C)CC(=O)C=C(NC2=CC3OC(c4ccccc4)OCC3OC2=O)C1 (configuration not stated)	-23.8% (inactive)
O=[N+]([O-])/C=C\c1ccc(N2CCCC2)c(F)c1	-39.5% (inactive)
O=C(NCc1cccs1)c1nc2c(nnn2Cc2ccccc2Cl)c(=O)[nH]1	-3% (inactive)
COc1ccc(C2C(C#N)=C(N)Oc3c2oc(CO)cc3=O)cc1 (configuration not stated)	-0.975% (inactive)
O=C(O)c1ccc(N/N=C/c2ccc3nccnc3c2)cc1	-41.5% (inactive)
COc1cc([N+](=O)[O-])cc(/C=N/NC(=O)c2ccc(NC(=O)c3ccc(C)cc3)cc2)c1O	-2.58% (inactive)
CCN1CCN(c2ccc(S(=O)(=O)N3CCCCC3)cc2NC(=O)/C=C/c2ccc([N+](=O)[O-])cc2)CC1	-90% (inactive)
CCN1CCN(c2ccc(S(=O)(=O)N3CCOCC3)cc2NC(=O)/C=C/c2ccc([N+](=O)[O-])cc2)CC1	-52.7% (inactive)
O=C(NC1CCCC(C(F)(F)F)C1)c1ccc([N+](=O)[O-])o1 (configuration not stated)	-26.7% (inactive)
COc1cccc(-c2ccc3c(N)c(C(=O)NC4CC4)sc3n2)c1	4.82% (inactive)
CC(Oc1cccc(Br)c1)C(=O)NNC(=O)c1ccccn1 (configuration not stated)	-39.2% (inactive)
C/C(=N\NC(=O)C(c1ccccc1)c1ccccc1)c1ccccn1	-43.6% (inactive)
CC1CCN(c2ccc(NC(=O)c3cccnc3)cc2)CC1	-3.45% (inactive)
COC(=O)c1ccc(/C=N/Nc2nc(C)c(C)s2)cc1	-5.59% (inactive)
CS/C(N)=N/N=C/c1ccc2c(c1)OCO2	-6.57% (inactive)
COc1cc(CN2CCC(C(N)=O)CC2)ccc1OCc1ccccc1	-13.3% (inactive)
COc1cc2c(cc1OC)C(C)N(S(=O)(=O)c1cnc(Cl)c(Cl)c1)CC2 (configuration not stated)	-14.2% (inactive)
CCOc1ccc(N/C=C/C(=O)c2ccc(OC)c(OC)c2)cc1	-2.16% (inactive)
N/C(=N\OC(=O)c1ccc(Cl)cc1Cl)c1ccncc1	3.52% (inactive)

Structure (SMILES)	activity change, negative = viability loss
O=C1CN(c2ccccc2)C(=S)N1C(=O)c1ccccc1	-0.936% (inactive)
O=C1C=CC(=C(c2ccc(O)cc2)c2ccc(O)cc2)C=C1	-65.4% (inactive)
COC(=O)CCS(=O)(=O)c1nc(-c2ccccc2)cc(C(F)(F)F)n1	-90.5% (inactive)
COc1ccccc1-c1cc(C(F)(F)F)nc(S(C)(=O)=O)n1	-87.5% (inactive)
N=C1C(c2nc3ccccc3[nH]2)=C(O)CN1C1CCCCC1	0.386% (inactive)
Cc1ccc(C(=O)Nc2ccccc2Cl)cc1	-19.9% (inactive)
Cc1cc(C(=O)CCl)c(C)n1CCc1ccc(F)cc1	-36.8% (inactive)
Cc1ccc2nc(NC(=O)CSCC(=O)OCC(=O)c3ccccc3)sc2c1	3.83% (inactive)
CCCCN=C(C)c1c(O)c2ccccc2oc1=O	10% (inactive)
Cc1ccc(NC(=O)c2ccccc2)cc1	-7.34% (inactive)
O=C(Nc1ccc(Cl)cc1)Nc1cccc(C(=O)O)c1	-12.4% (inactive)
COc1ccc(NC(=O)NC(=O)c2ccccc2)cc1	5.71% (inactive)
Cc1oc(=O)c(NC(=O)c2ccccc2)cc1C(=O)c1ccccc1	-13.9% (inactive)
COc1ccc(COC(=O)c2cc([N+](=O)[O-])ccc2N2CCOCC2)cc1F	6.58% (inactive)
CN(C)c1ccc(/C=C/c2cccc[n+]2[O-])cc1	-16.4% (inactive)
Cc1ccc(NC(=O)Cc2noc3ccccc23)cc1	-4.59% (inactive)
CC(=NNc1nc2ccccc2o1)c1cc2ccccc2cn1	-10.6% (inactive)
COC(=O)c1ccc(COc2ccc3c(c2)CCC3)o1	-0.066% (inactive)
Fc1ccc(-c2nnc(-c3ccc(F)cc3)o2)cc1	-15.4% (inactive)
COc1cccc(-c2nnc3sc(-c4cccs4)nn23)c1	3.21% (inactive)
Nc1ncnc(Sc2ncccn2)c1[N+](=O)[O-]	-18% (inactive)
O=C(CSc1ccccn1)c1ccc2c(c1)OCO2	5.91% (inactive)
O=C(CCl)N1CCN(S(=O)(=O)c2ccc3c(c2)CCC3)CC1	-30.6% (inactive)
O=C(Nc1nc(-c2ccccn2)cs1)c1ccc([N+](=O)[O-])o1	-8.07% (inactive)

Structure (SMILES)	activity change, negative = viability loss
N#C/C(=C(/O)CCl)c1nc2ccccc2[nH]1	-8.54% (inactive)
C/C(=C\c1ccccc1)C(=O)Nc1ccc(Cl)cn1	2.07% (inactive)
COc1cc(SC)ccc1C(=O)NCCOc1ccccc1Cl	-10.2% (inactive)
COCCNC(=O)c1cc2sc3ccccc3c2s1	-2.65% (inactive)
CCn1c(=O)c(C(=O)NCc2ccccc2Cl)c(O)c2ccccc21	-7.51% (inactive)
O=c1nc(N/N=C/c2ccccn2)cn[nH]1	-12.3% (inactive)
O=C(CCl)N(c1ccccc1)c1c[nH]c2ccccc12	-12.6% (inactive)
Cc1ccc(NC(=O)Nc2ccccc2)nc1	-8.06% (inactive)
FC(F)(F)c1cc(CCN2CCNC[C@@H]2Cc2ccccc2)cc(C(F)(F)F)c1	-36.9% (inactive)
CCSc1ccccc1C(=O)n1nnc2ccccc21	-14.9% (inactive)
Cc1cc(C(=O)COc2cccnc2[N+](=O)[O-])c(C)n1-c1ccccc1	-5.32% (inactive)
Cc1cc(C)c2ccc(N)nc2c1O	-18.6% (inactive)
Cc1cc(C(F)(F)F)c2c(N)c(C(=O)Nc3cc(C)on3)sc2n1	-11.3% (inactive)
O=C(Cn1cnc2c(oc3ccccc32)c1=O)c1ccccc1	-8.3% (inactive)
Cc1nc(C)c(C(=O)N/N=C/c2cc(Br)ccc2O)s1	-19.8% (inactive)
CCCCNc1nc(=S)n(-c2ccccc2)c(C)c1C(C)=O	-8.68% (inactive)
COCCn1c(C)cc(C(=O)COC(=O)c2ccccc2Br)c1C	1.32% (inactive)
CCC(=O)NCCc1nc2cc(NC(=O)c3cccc([N+](=O)[O-])c3)ccc2n1C	0.147% (inactive)
CC(C)(C)c1ccc(/C=N/Nc2ccc(C(=O)O)cc2)cc1	-0.109% (inactive)
Cc1ccc(/C=N/Nc2ccc(C(=O)O)cc2)s1	-11.2% (inactive)
COc1cccc(CNc2nc3ccccc3n2C)c1O	-11.7% (inactive)
CC(=O)N(c1nnc(-c2cccc(C)c2)s1)C1CCCC1	-0.421% (inactive)
CCOC(=O)c1ccc2nc(C)c(CCC(C)=O)c(Cl)c2c1	-10.8% (inactive)
O=S(=O)(c1ccc(Cl)cc1)N1CCN(Cc2ccc(O)c3ncccc23)CC1	-16.5% (inactive)

Structure (SMILES)	activity change, negative = viability loss
CCCOCc1ccc(O)c2ncccc12	-39.2% (inactive)
O=C(CSC(=S)N1CCCCC1)c1c(F)cccc1F	-8.79% (inactive)
c1ccc(Cc2cc(-c3ccccc3)on2)cc1	0.069% (inactive)
COc1cc2c(c(OC)c1OC)-c1ccc(OC)c(=O)cc1C(NC(C)=O)CC2 (configuration not stated)	-10.5% (inactive)
CCN1c2ccccc2NC2C1C(C(C)=O)C(=O)N2c1ccc(Cl)cc1 (configuration not stated)	-27.8% (inactive)
COc1cnc(-c2ccccn2)nc1NC(C)C	-48.6% (inactive)
N#CCSc1nc2ccccc2c2nc3ccccc3n12	-26.7% (inactive)
Cc1ccc(SCc2cn3cc(Cl)ccc3n2)cc1	-2.16% (inactive)
CC(=O)Nc1ccc(S(=O)(=O)N2CCn3cccc3C2C)cc1 (configuration not stated)	-15.5% (inactive)
CN1CCN(C2=C(NS(=O)(=O)c3cccs3)C(=O)c3ccccc3C2=O)CC1	-45.7% (inactive)
Cc1cc(C(=O)Nc2ccc([N+](=O)[O-])cn2)cs1	1.28% (inactive)
CCOC(=O)c1cc2sccc2n1CC(=O)N1c2ccccc2CC1C (configuration not stated)	-48.5% (inactive)
O=C(Nc1ccc2c(c1)OCCO2)c1cccc(Cl)c1Cl	6.72% (inactive)
O=C(c1nnsc1S(=O)(=O)c1ccc(Cl)cc1)N1CCOCC1	-10.9% (inactive)
CC(C)(CO)NC(=O)c1ccc2nc(Cc3cccc(Cl)c3)oc2c1	8.31% (inactive)
COc1ccc2cc3cc(C(=O)NCCc4ccc(OC)c(OC)c4)oc3nc2c1	-23.3% (inactive)
Cc1ccccc1C(=O)O/N=C(\N)c1ccc([N+](=O)[O-])cc1	-4.23% (inactive)
Nc1ccc(-c2ncc(-c3ccccc3)o2)cc1	-2.92% (inactive)
CCOC(=O)CSC1=NC(=O)/C(=C\c2ccc(Cl)cc2)S1	-52.8% (inactive)
CCOC(=O)CSC1=NC(=O)/C(=C\c2ccc(OC(C)=O)cc2)S1	-10.5% (inactive)
CC(Oc1ccccc1)C(=O)Nc1nc(-c2ccccn2)cs1 (configuration not stated)	-18.7% (inactive)
CC(C)(C)C1CCC(OC(=O)CN2CCCCC2)CC1 (configuration not stated)	-11.8% (inactive)
CC(O)CNC(=O)C1CCN(Cc2ccc(OCc3ccccc3)cc2)CC1 (configuration not stated)	-5.93% (inactive)
Cc1cc(C(=O)CN2C(=O)c3ccccc3S2(=O)=O)c(C)n1-c1ccccc1	-9.62% (inactive)

Structure (SMILES)	activity change, negative = viability loss
O=C(N/N=C\c1cc(Br)ccc1O)c1ccc(S(=O)(=O)N2CCCCC2)cc1	-30.4% (inactive)
COC(=O)[C@@H](C)NC(=O)c1ccc2oc(CCc3ccccc3)nc2c1	2.14% (inactive)
O=C(Nc1nc2ccccc2s1)c1ccccc1[N+](=O)[O-]	-11.7% (inactive)
Cc1nc2nc(C)c(NS(=O)(=O)c3ccc4c(c3)CCCC4)c(=O)n2[nH]1	3.77% (inactive)
COc1ccc(/C=C2\SC(=O)N(CCCC(=O)Nc3cc(Cl)ccc3C(=O)O)C2=O)cc1	-7.19% (inactive)
CC(C)c1ccc(CNc2ncccn2)cc1	4.61% (inactive)
COC(=O)c1ccc(/C=C(\C#N)C(=O)NC(C)c2ccccc2)cc1 (configuration not stated)	-23.5% (inactive)
Clc1ccc(-c2nc(-c3ccncc3)no2)c(Cl)c1	6.89% (inactive)
Cc1ccc(C2CC(C(F)(F)F)n3nc(C(=O)NCc4c(C)nn(C)c4C)c(Cl)c3N2)cc1 (configuration not stated)	-39.3% (inactive)
Cc1nn(-c2ccccc2Cl)c(Cl)c1/C=N/Nc1cccc(C(=O)O)c1	-8.47% (inactive)
O=C(Nc1ccc(OC(F)(F)F)cc1)c1[nH]ncc1[N+](=O)[O-]	6.68% (inactive)
C=CCNC(=O)Cn1nnc(-c2ccc(-c3ccc(OC)cc3)cc2)n1	-0.141% (inactive)
C=CCOc1ccc(/C=C2\SC(=S)N(CCC(=O)O)C2=O)cc1	13.3% (inactive)
CCc1nc2oc3ccccc3c(=O)c2cc1C(=O)OC	-4.67% (inactive)
COc1ccc(S(=O)(=O)N2CCCCC2)cc1NC(=O)c1ccc([N+](=O)[O-])o1	-35.1% (inactive)
CCCCOC(=O)c1[nH]c(C)c(C(=O)OC)c1C	-15.2% (inactive)
Oc1ccc(CNc2ccccc2F)c2cccnc12	-40.5% (inactive)
O=C(Cn1ncc(Cl)c(Cl)c1=O)c1ccc(Cl)cc1	-28.3% (inactive)
Nc1nnnn1/N=C/C(Br)=C/c1ccccc1	-14.9% (inactive)
Cc1ccsc1C(=O)OCC(=O)Nc1sccc1C(N)=O	-4.08% (inactive)
CN(C)c1nc(C=C(C#N)C#N)c(Cl)n1-c1ccc(F)cc1	-72.3% (inactive)
